Assay [1] deals with Lysosomal acid glucosylceramidase (Homo sapiens) (UniProt P04062). The experiment in a line: Glucocerebrosidase-p2 (AID 348; in the data active means potency below about 10 µM; further: potency means the concentration at half of the fitted maximal effect). As to conditions: purified GBA, blue fluorogenic substrate, 40 min. Summed up:
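Compounds titrated from 0.6 nM upwards against 0.2 nM enzyme in pH 5.9 citric acid/KH2PO4, taurocholate, tween-20; blue fluorogenic substrate 80 uM, 40 min room temperature, stopped and read Ex 365/Em 440 for AC50.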

Assay [2] in a line: AP1 Signaling Pathway (AID 357; active means well fitted curve in either direction with a large enough effect, not every such curve was filed as active;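 further: ME-180 reporter cells stimulated with EGF at its EC50 level; on the % scale 0 is the no-effect control and ±100 the full control effect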). The settings on record: ME-180 AP-1-bla reporter, EGF-induced, beta-lactamase ratio, 5 h; at 7.69 µM (top of the series) unless noted. The method, boiled down: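 First, ME-180 AP-1-bla cells were cultured overnight at 37 °C in low-serum Opti-MEM. Next, titrated compounds with EC50 EGF were incubated 5 hours. Finally, CCF4 was added for 2.5 hours and the 460/530 nm ratio recorded.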

The target of assay [3] is Cytochrome P450 1A2 (Homo sapiens) (UniProt P05177). Nature of the assay: p450-cyp1a2 (AID 410; calls by dose curve; further: potency means the concentration at half of the fitted maximal effect). As to conditions: recombinant CYP1A2, luciferin-ME demethylation, luminescence; series mostly up to 57 µM. The method, boiled down:
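Luminescent readout of luciferin formed from Luciferin-ME by human CYP1A2; data normalized against complete inhibition by 57 uM furafylline. Enzyme 20nM, substrate 100uM at Km, 100mM KPO4 buffer, 60 min reaction at room temperature.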

Assay [4] can be described thus: NFAT Signaling Pathway (AID 444; active means well fitted curve in either direction with a large enough effect, not every such curve was filed as active;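 further: carbachol stimulus at about its EC50 of 1 µM final; on the % scale 0 is the no-effect control and ±100 the full control effect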). As to conditions: Jurkat NFAT-bla M1, carbachol, beta-lactamase ratio, 5 h; at 7.69 µM (top of the series) unless noted. The method, boiled down:
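Jurkat cells carrying an NFAT-driven β-lactamase reporter and co-transfected muscarinic M1 receptor were treated with compound plus carbachol (1 uM final, an EC50 level) for 5 h at 37 °C. CCF4 loading followed for 1 h at RT; 460/530 nm ratio gave %activity.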

A short description of assay [5]: Stat Signaling Pathway (AID 446; active means well fitted curve in either direction with a large enough effect, not every such curve was filed as active;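 further: ME-180 cervical cancer cells given 40 pM IL-6 alongside compound; SIE-controlled beta-lactamase reporter measured as 460/530 nm FRET emission ratio; on the % scale 0 is the no-effect control and ±100 the full control effect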). The settings on record: ME-180 SIE beta-lactamase reporter, IL-6 stimulated, 5 h; at 7.69 µM (top of the series) unless noted. Summed up: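 Screening format detects activators and inhibitors alike: ME-180 SIE-bla cells stimulated at 40 pM IL-6 for 5 hrs with compound, then dual-emission beta-lactamase read at 405 nm excitation.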

Assay [6] addresses Glucocorticoid receptor (Homo sapiens) (UniProt P04150). The experiment in a line: GR-GFP Redistribution (AID 450;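 active means compounds whose dose series gives a full or clear partial fitted curve of increased nuclear translocation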; further: potency means the concentration at half of the fitted maximal effect). As to conditions: U2OS GR-GFP nuclear translocation, laser cytometry, 2 h.
Assay [7] has the same target. The experiment in a line: GR-EFC Redistribution (AID 451; calls by dose curve; further: potency means the concentration at half of the fitted maximal effect). As to conditions: CHO-K1 GR-EFC translocation, beta-gal luminescence, 2 h. Summed up:
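CHO-K1 cells stably expressing nuclear-localized β-gal enzyme acceptor and GR fused C-terminally to the enzyme donor fragment; ligand-driven nuclear translocation restores β-gal by complementation. Compounds titrated up to 46 uM final, 2 h at 37 °C; luminescence read.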

The target of assay [8] is Mitogen-activated protein kinase 10 (Mus musculus) (UniProt Q61831). The experiment in a line: JNK3 AlphaScreen Assay (AID 530; active means well fitted curve in either direction with a large enough effect, not every such curve was filed as active;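 further: kinase came from lysate of stimulated human HepG2 cells; signal reports phosphorylation of biotinylated GST-cJun 1-79 at Ser73 with 10 µM ATP; on the % scale 0 is the no-effect control and ±100 the full control effect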). The settings on record: JNK3 lysate, c-Jun phosphorylation; series mostly up to 57.1 µM. The method, boiled down:
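Inhibitors reduce antibody binding to phosphorylated biotin-cJun, lowering AlphaScreen luminescence. Lysates from HepG2 cells pre-activated by IL-1beta plus TNF-alpha supplied JNK3; compounds were titrated.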
In general terms: Bead proximity is the source of the signal in Alpha formats.

The target of assay [9] is 3',5'-cyclic-AMP phosphodiesterase 4B (Homo sapiens) (UniProt Q07343). Nature of the assay: qHTS Assay for Inhibitors of PDE-IV (AID 607; active means well fitted activation curve with a large enough effect in the main read-out, with a control signal flat, not every such curve was filed as active; further: % of control where 0% means no effect). As to conditions: HEK293 ACTOne CNG channel cells, membrane potential fluorescence; series mostly up to 22.9 µM. The method, boiled down: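 The readout is membrane depolarisation from a cAMP-sensing CNG channel, detected with a potential dye at ex 535/em 590. Cells were HEK293-derived (endogenous PDE-IV) at 1000 cells/well, titrated up to 22.9 uM final.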
Sequence of 3',5'-cyclic-AMP phosphodiesterase 4B (Homo sapiens) (Q07343 whole entry, looked up): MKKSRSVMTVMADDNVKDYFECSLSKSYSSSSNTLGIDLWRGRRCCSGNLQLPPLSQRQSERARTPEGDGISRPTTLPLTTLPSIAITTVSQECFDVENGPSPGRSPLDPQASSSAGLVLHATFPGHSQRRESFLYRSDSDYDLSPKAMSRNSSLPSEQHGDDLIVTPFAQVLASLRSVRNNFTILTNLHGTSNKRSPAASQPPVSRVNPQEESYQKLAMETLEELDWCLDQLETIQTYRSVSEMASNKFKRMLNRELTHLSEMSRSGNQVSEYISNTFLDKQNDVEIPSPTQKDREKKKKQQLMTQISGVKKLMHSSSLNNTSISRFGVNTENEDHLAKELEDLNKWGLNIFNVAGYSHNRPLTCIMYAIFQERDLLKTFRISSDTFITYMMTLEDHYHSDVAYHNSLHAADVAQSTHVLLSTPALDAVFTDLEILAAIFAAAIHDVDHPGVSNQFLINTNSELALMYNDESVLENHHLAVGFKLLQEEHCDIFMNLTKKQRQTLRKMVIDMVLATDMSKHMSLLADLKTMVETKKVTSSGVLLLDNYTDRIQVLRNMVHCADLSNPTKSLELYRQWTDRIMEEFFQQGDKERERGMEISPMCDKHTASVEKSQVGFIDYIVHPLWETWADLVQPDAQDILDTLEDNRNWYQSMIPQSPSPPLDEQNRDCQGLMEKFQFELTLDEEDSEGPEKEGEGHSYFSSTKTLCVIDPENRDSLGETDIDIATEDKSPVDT
Background: In qHTS, concentration-response curves come from the screen itself.

The target in assay [10] is Cytochrome P450 3A4 (Homo sapiens) (UniProt P08684). Nature of the assay: qHTS Assay for Activators of Cytochrome P450 3A4 (AID 885). Further: nearly all actives have a fitted effect of over 65% in size. As to conditions: recombinant CYP3A4, Luciferin-PPXE luminescence, 60 min; series mostly up to 57.1 µM. Summed up: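 Steps: enzyme/substrate mix dispensed; compound added, 10 min RT; NADPH regeneration solution added, 60 min RT; luciferin detection buffer stops reaction; 20 min later luminescence measured.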
Sequence of Cytochrome P450 3A4 (Homo sapiens) (P08684 whole entry, looked up): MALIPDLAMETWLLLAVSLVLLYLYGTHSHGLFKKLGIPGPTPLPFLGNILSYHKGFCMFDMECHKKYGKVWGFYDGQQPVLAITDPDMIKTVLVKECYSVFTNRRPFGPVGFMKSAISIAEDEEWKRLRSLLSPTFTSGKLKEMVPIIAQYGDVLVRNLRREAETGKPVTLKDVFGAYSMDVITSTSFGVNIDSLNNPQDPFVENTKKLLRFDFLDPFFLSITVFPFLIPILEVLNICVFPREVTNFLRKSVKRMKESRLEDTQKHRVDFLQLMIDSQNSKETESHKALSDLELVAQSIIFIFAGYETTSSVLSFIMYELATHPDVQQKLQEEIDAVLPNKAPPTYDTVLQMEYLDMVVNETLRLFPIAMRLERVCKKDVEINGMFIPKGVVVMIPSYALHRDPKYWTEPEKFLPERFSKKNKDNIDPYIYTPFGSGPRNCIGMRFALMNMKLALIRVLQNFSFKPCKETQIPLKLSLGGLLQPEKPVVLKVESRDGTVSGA

Assay [11] is described as follows: Confirmation and Secondary Assay for Modulators of Hemoglobin Beta Chain Splicing at IVS2 654 locus (AID 910).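 Further: per-well total GFP intensity by laser scanning cytometry after 2-day treatment; % of control where 0% means no effect.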 As to conditions: HeLa EGFP-654 splicing reporter, GFP fluorescence, 48 h; series mostly up to 38.3 µM. The method, boiled down:
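HeLa cells stably carrying EGFP interrupted by mutant beta-globin IVS2-654 intron (CMV-driven) were treated with compound for 2 days at 37C; corrected splicing was scored as total peak GFP intensity per well (488 nm excitation, 500-520 nm emission).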

The nature of assay [12]: Confirmation and Secondary Assay for Modulators of Hemoglobin Beta Chain Splicing at IVS2 705 locus (AID 930).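 Further: HeLa cells stably expressing the EGFP-705 splicing reporter; GFP fluorescence per well restored by corrected splicing of the IVS2-705 intron in EGFP; % of control where 0% means no effect.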 As to conditions: HeLa EGFP-705 splicing reporter, GFP fluorescence, 48 h; series mostly up to 38.3 µM. Summed up: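 Stable HeLa line with EGFP disrupted by mutant beta-globin intron 2 (705). Overnight attachment, then 2 days of compound at 37C, 5% CO2. Signal: peak GFP intensity summed over objects 5-250 µm.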

Assay [13] can be described thus: qHTS Assay for Lipid Storage Modulators (AID 1519; calls by dose curve). The settings on record: Drosophila S3 cells, BODIPY lipid droplet/cell ratio, laser cytometry, cells loaded with oleic acid; for activity change, negative = inhibition: at 57.5 µM (top of the series). The method, boiled down: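 Cells seeded at 5,000 per well were treated with compounds over a concentration series and loaded with oleic acid (400 uM, as added). Lipid droplet fluorescence (488 nm excitation, 500-530 nm channel) was read by laser-scanning cytometry and normalized to 20 uM Triacsin C.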

Assay [14] has as its target Ubiquitin carboxyl-terminal hydrolase 1 (Homo sapiens) (UniProt O94782). Nature of the assay: Inhibitors of USP1/UAF1: Pilot qHTS (AID 504865). Further: nearly all actives have a fitted effect of over 35% in size. Further: potency means the concentration at half of the fitted maximal effect. As to conditions: purified USP1/UAF1, Ub-rhodamine cleavage fluorescence; series mostly up to 54.9 µM. Summed up:
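Deubiquitinase activity followed as kinetic rhodamine fluorescence release from 150 nM Ub-Rho. 1 nM USP1/UAF1 with compound, after 15 min room-temperature preincubation, in HEPES pH 7.8 buffer containing TCEP, EDTA, BSA and Tween-20.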

Assay [15] in a line: Primary qHTS for small molecule stabilizers of the endoplasmic reticulum resident proteome: Secreted ER Calcium Modulated Protein (SERCaMP) assay (AID 1508630). Further: on the % scale 0 is the no-effect control and ±100 the full control effect. As to conditions: SH-SY5Y GLuc-SERCaMP (Gaussia luciferase released on ER calcium loss) secretion, thapsigargin, luminescence; series mostly up to 38.4 µM. The method, boiled down:
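GLuc-SERCaMP-expressing SH-SY5Y cells, pretreated 16 h with compound, are challenged with thapsigargin to empty ER calcium stores; after 4 h, coelenterazine is added directly to the medium and luminescence is imaged.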

Assay [16] is described as follows: qHTS Assay for Identification of Small Molecule Agonists for Hypoxia Response Element Signaling Pathway (AID 914; active means well fitted activation curve with a large enough effect in the signal ratio, with a control signal flat, not every such curve was filed as active; the % refers to the signal ratio; further: % of control where 0% means no effect). The settings on record: ME-180 (cervical carcinoma) HRE-bla reporter, beta-lactamase ratio, CoCl2, 17 h; activation: stronger effect = higher value. The method, boiled down:
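Reporter activity (beta-lactamase, CCF4 460nm/530nm ratio) in HRE-bla ME-180 cells is recorded after 17 h compound exposure with EC50 CoCl2 at 37 degrees Celsius. AC50 values come from titration data.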

Assay [17] has as its target Cytochrome P450 3A4 (Homo sapiens) (UniProt P08684). Nature of the assay: qHTS Assay for Inhibitors and Substrates of Cytochrome P450 3A4 (AID 884). Further: potency means the concentration at half of the fitted maximal effect; nearly all actives have a fitted effect of over 50% in size. The settings on record: recombinant CYP3A4, Luciferin-PPXE luminescence; series mostly up to 57.1 µM. Summed up:
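20 nM human CYP3A4 with 25 uM Luciferin-PPXE (at KM) in 200 mM KPO4, preincubated 10 min with compound; NADPH regeneration started a 60 min RT reaction. Luciferin detected by luminescence, normalized to 57 uM ketoconazole as full inhibition.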

Where [18] appears, read: measured here: cell count channel max response.
The mark [19] stands for this setting: measured here: lipid channel max response.

Structures are written as SMILES. Results filed as inconclusive are left out. Calls of active or inactive are those of the source. Unless noted, the call rests on the fitted dose curve; in most records, active means well fitted curve in the direction sought with a large enough effect; inconclusive means small, poorly fitted or top-dose-only effect, or another doubt; inactive means no such curve, though single readings can be large; an effect the other way counts as inactive or inconclusive.

Sequence of Ubiquitin carboxyl-terminal hydrolase 1 (Homo sapiens) (O94782 whole entry, looked up): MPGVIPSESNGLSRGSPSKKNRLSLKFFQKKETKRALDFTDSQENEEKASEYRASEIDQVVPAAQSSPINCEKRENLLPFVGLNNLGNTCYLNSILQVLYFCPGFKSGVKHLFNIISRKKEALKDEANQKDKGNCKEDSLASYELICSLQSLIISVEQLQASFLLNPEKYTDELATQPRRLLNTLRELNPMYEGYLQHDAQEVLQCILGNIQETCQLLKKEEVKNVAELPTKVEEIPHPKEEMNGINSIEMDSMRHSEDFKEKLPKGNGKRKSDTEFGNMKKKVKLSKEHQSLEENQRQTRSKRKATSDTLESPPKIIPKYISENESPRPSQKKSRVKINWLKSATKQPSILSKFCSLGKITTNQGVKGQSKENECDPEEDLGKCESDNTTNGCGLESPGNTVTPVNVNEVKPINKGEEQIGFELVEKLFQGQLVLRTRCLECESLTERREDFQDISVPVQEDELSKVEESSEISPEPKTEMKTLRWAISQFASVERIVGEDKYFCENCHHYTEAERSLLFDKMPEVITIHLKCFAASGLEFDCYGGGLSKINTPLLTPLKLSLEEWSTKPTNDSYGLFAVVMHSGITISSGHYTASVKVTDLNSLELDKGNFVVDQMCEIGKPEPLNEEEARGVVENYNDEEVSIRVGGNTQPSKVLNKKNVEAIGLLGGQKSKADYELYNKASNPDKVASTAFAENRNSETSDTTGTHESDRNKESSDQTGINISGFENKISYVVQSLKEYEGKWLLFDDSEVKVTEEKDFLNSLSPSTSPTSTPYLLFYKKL
Sequence of Glucocorticoid receptor (Homo sapiens) (P04150 whole entry, looked up): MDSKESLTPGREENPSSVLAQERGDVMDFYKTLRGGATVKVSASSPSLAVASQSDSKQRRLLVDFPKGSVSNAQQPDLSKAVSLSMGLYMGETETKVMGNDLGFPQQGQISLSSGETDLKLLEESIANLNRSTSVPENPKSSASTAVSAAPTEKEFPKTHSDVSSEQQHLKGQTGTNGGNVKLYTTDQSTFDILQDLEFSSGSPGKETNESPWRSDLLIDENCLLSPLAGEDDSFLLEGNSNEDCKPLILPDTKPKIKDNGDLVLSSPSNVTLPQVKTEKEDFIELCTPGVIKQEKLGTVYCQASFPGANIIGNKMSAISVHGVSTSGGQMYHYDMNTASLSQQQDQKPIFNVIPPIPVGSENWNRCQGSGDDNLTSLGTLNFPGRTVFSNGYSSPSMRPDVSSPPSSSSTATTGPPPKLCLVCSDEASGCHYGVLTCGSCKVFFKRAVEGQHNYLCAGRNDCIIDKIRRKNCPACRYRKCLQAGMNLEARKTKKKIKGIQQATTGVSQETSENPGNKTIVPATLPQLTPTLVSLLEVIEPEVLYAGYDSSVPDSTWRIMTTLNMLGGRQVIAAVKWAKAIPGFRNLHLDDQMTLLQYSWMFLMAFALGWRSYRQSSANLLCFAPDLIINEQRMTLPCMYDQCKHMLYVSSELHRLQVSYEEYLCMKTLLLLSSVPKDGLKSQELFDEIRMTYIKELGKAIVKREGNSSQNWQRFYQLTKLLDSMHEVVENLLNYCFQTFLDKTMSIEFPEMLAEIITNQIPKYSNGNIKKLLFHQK
Sequence of Lysosomal acid glucosylceramidase (Homo sapiens) (P04062 whole entry, looked up): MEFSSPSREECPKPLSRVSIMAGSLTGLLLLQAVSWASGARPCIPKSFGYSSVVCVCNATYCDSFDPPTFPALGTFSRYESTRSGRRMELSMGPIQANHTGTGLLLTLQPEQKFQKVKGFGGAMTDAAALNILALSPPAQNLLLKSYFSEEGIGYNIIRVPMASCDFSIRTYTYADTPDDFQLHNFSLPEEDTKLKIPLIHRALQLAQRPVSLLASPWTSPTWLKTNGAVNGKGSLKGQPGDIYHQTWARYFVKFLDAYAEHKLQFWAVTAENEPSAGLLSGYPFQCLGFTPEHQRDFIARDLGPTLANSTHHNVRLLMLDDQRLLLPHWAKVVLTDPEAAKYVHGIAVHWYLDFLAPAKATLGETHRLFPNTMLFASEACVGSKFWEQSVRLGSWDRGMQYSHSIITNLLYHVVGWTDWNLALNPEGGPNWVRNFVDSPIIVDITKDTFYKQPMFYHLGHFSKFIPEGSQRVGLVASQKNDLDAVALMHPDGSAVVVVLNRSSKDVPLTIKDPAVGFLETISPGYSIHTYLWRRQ
Sequence of Cytochrome P450 1A2 (Homo sapiens) (P05177 whole entry, looked up): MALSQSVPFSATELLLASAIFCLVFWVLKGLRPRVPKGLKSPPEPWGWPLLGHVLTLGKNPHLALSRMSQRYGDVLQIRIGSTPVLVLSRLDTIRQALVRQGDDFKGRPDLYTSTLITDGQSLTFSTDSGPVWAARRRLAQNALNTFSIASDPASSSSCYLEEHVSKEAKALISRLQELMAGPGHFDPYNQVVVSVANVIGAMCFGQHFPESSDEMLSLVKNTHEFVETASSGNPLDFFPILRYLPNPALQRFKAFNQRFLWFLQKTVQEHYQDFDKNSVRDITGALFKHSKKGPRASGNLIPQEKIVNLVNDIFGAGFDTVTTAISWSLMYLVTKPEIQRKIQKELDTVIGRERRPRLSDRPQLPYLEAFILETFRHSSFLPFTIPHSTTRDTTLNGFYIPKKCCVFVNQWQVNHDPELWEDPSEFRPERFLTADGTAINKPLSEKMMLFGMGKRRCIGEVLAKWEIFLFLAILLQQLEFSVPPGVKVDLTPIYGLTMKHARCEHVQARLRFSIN

For `N#Cc1cccc(-c2cc(NCc3cccs3)ncn2)c1`, the Potency was > 11.4 µM (inactive) in assay [1], 0.794 µM (active) in [3], > 46 µM (inactive) in assay [6] and > 46 µM (inactive) in assay [7]. For the same molecule, the activity change, negative = inhibition in assay [2] was -6.14% (inactive); in assay [4], 12.6% (inactive); in assay [13] it was 3.14% (inactive). Also, the activity, negative = inhibition in assay [5] was -3.35% (inactive). Further, the molecule was classed as inactive in assay [8], in assay [11] and in assay [12]. Moreover, the Potency result in [9], in [10], in assay [14] and in assay [15] was “inactive” throughout. The max response in assay [13] (setting [18]) was -10.3%; in assay [13] (setting [19]), -10.9%.
On to `c1cncc(CNc2cc(-c3ccc4c(c3)OCO4)ncn2)c1`, for which the Potency is > 11.4 µM (inactive) in assay [1], 0.251 µM (active) in assay [3], > 46 µM (inactive) in assay [6] and > 46 µM (inactive) in assay [7]. The activity change, negative = inhibition in assay [2] was -7.3% (inactive); in assay [4], 11.5% (inactive); in assay [13], 11.7% (inactive). Further, the activity, negative = inhibition in [5] is 3.19% (inactive). The outcome in [8], in assay [11] and in [12] was inactive. Further, the Potency result in assay [9], in assay [14] and in assay [15] was “inactive” throughout. Moreover, the max response in assay [13] (setting [18]) came out at 14%; in assay [13] (setting [19]), 18.9%.
As for `CN(C)Cc1ccccc1-c1cc(Nc2ccccc2)ncn1`, the Potency in assay [1] is > 11.4 µM (inactive); in [3], 15.8 µM (active); in assay [6], > 46 µM (inactive); in assay [7], > 46 µM (inactive). Also, the activity change, negative = inhibition in [2] was 1.09% (inactive); in assay [4], -10.2% (inactive); in [13], 4.87% (inactive). Further, the activity, negative = inhibition in [5] was 9.68% (inactive). The molecule was classed as inactive in assay [8], in assay [11] and in assay [12]. Moreover, the Potency entry in [9], in assay [14] and in assay [15] was “inactive” in each case. Also, the max response in assay [13] (setting [18]) stood at 5.64%; in [13] (setting [19]), 12.4%.
Regarding `Cc1noc(C)c1-c1cc(N(C)C)ncn1`, the Potency is > 11.4 µM (inactive) in assay [1], 3.16 µM (active) in [3], > 46 µM (inactive) in assay [6] and > 46 µM (inactive) in [7]. In addition, the activity change, negative = inhibition in [2] was 10% (inactive); in assay [4] it was 9.29% (inactive); in assay [13], 8.35% (inactive). Also, the activity, negative = inhibition in assay [5] was 16% (inactive). Besides, the call in assay [8], in [11] and in [12] was inactive. The Potency result in assay [9], in assay [14] and in assay [15] was “inactive” in each case. Besides, in [16], the activation was 0.655% (inactive). Also, the max response in [13] (setting [18]) stood at 3.97%; in [13] (setting [19]), 11.9%.
In the case of `COc1ccccc1-c1nccc(-n2ccnc2)n1`, the Potency in [1] is > 11.4 µM (inactive); in assay [3] it was 0.158 µM (active); in [6] it was > 46 µM (inactive); in [7], > 46 µM (inactive); in assay [17] it was 1.58 µM (active). Moreover, the activity change, negative = inhibition was 10.1% (inactive) in assay [2], -2.21% (inactive) in assay [4] and 10.5% (inactive) in [13]. Moreover, the activity, negative = inhibition in assay [5] was 11.9% (inactive). Besides, the molecule was called inactive in assay [8], in assay [11] and in [12]. For the same molecule, the Potency entry in assay [9], in assay [10], in assay [14] and in assay [15] was “inactive” throughout. Further, the max response came out at 15.1% in assay [13] (setting [18]) and 27.4% in assay [13] (setting [19]).
Regarding `c1cncc(CNc2nc(-c3ccoc3)nc3ccccc23)c1`, the Potency in assay [1] was > 11.4 µM (inactive); in assay [3], 0.398 µM (active); in assay [6], > 46 µM (inactive); in [7], > 46 µM (inactive); in assay [17], 7.94 µM (active); in assay [14], 44.7 µM (active). Moreover, the figures for the activity change, negative = inhibition in assay [2], in assay [4] and in [13] were 1.41% (inactive), -9.01% (inactive) and 12.2% (inactive), respectively. Moreover, in assay [5], the activity, negative = inhibition is -4.87% (inactive). In addition, the call in assay [8], in assay [11] and in assay [12] was inactive. Moreover, the Potency entry in assay [10] and in assay [15] was “inactive” each time. Also, the figures for the max response in assay [13] (setting [18]) and in assay [13] (setting [19]) were 2.22% and 16.5%, respectively.

For the origin of these results see PubChem BioAssay (NCATS).
